Among the data in PubChem BioAssay (Tox21) are Potency and max response values, retold here.

Assay [1] can be described thus: qHTS RealTime-Glo MT Cell Viability Assay in HepG2 cells - 8 hour (AID 1224873). Further: nearly all actives have a fitted effect of over 55% in size. Further: potency means the concentration at half of the fitted maximal effect. An outline of the steps: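 HepG2 cells (600/well) mixed with RealTime-Glo MT reagent, settled 5 h at 37 C/5% CO2 before compound addition. Nonlytic NanoLuc luminescence from viable-cell prosubstrate reduction read repeatedly during 40 h treatment at 37 C.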
In general terms: Quantitative high-throughput screening tests each substance at several concentrations.

The nature of assay [2]: qHTS RealTime-Glo MT Cell Viability Assay in HepG2 cells - 32 hour (AID 1224877). Further: nearly all actives have a fitted effect of over 55% in size. Further: potency means the concentration at half of the fitted maximal effect. The method, boiled down:
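Luminescence read-out: viable HepG2 cells reduce a prosubstrate to a NanoLuc substrate, giving a signal proportional to live cell number. Reads taken at 0, 8, 16, 24, 32 and 40 h of compound exposure at 37 C.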

Assay [3] in a line: A CellTox Green Cytotoxicity Assay to monitor cytotoxicity in HepG2 cells - 0 hour (AID 1224882). Further: nearly all actives have a fitted effect of over 35% in size. Further: potency means the concentration at half of the fitted maximal effect. An outline of the steps: (§1)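 Fluorescent DNA-binding dye, 600 HepG2 cells/well, 5 h preincubation then compound in DMSO; same plates read at 0–40 h, 37 C.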
Assay [4] can be described thus: qHTS RealTime-Glo MT Cell Viability Assay in HEK293 cells - 40 hour (AID 1224874). Further: nearly all actives have a fitted effect of over 50% in size. Further: potency means the concentration at half of the fitted maximal effect. The conditions noted are these: RealTime-Glo luminescence; max response: active compounds read low. The method, boiled down:
(§2)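 Measured as luminescence from the same continuously cultured HEK293 wells at successive time points (0, 8, 16, 24, 32, 40 h) after compound addition. Reagent present from seeding; dosing at 5 h; incubation 37 C.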

Assay [5] is described as follows: A CellTox Green Cytotoxicity Assay to monitor cytotoxicity in HEK293 cells - 24 hour (AID 1224875). Further: nearly all actives have a fitted effect of over 45% in size. Further: potency means the concentration at half of the fitted maximal effect. An outline of the steps: (§3)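 Homogeneous no-lysis format: HEK293 cell suspension mixed with CellTox Green reagent, seeded, incubated 5 h at 37 C/5% CO2, then dosed by pintool with compound in DMSO.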
Assay [6] is described as follows: A CellTox Green Cytotoxicity Assay to monitor cytotoxicity in HepG2 cells - 16 hour (AID 1224876). Further: nearly all actives have a fitted effect of over 45% in size. Further: potency means the concentration at half of the fitted maximal effect. The method, boiled down: as §1
Assay [7] in a line: A CellTox Green Cytotoxicity Assay to monitor cytotoxicity in HepG2 cells - 24 hour (AID 1224878). Further: nearly all actives have a fitted effect of over 45% in size. Further: potency means the concentration at half of the fitted maximal effect. An outline of the steps: as §1
The nature of assay [8]: A CellTox Green Cytotoxicity Assay to monitor cytotoxicity in HepG2 cells - 40 hour (AID 1224879). Further: nearly all actives have a fitted effect of over 40% in size. Further: potency means the concentration at half of the fitted maximal effect. The method, boiled down: as §1
Assay [9] is described as follows: qHTS RealTime-Glo MT Cell Viability Assay in HEK293 cells - 0 hour (AID 1224880). Further: top concentration of the series differs between compounds; nearly all actives have a fitted effect of over 45% in size. The method, boiled down: as §2
Assay [10] is described as follows: A CellTox Green Cytotoxicity Assay to monitor cytotoxicity in HEK293 cells - 32 hour (AID 1224881). Further: nearly all actives have a fitted effect of over 40% in size. Further: potency means the concentration at half of the fitted maximal effect. An outline of the steps: as §3

Structures are written as SMILES. Values without a mark were called inactive. Results filed as inconclusive are left out. Calls of active or inactive are those of the source. The call rests on the fitted dose curve; in most records, active means well fitted curve in the direction sought with a large enough effect in the repeat runs; inconclusive means weak or mixed curves; inactive means no such curve, though single readings can be large; an effect the other way counts as inactive or inconclusive.
On the % scale 0 is the no-effect control and ±100 the full control effect.

Take `CC1(C)CCC(C)(C)c2cc(C(=O)Nc3ccc(C(=O)O)cc3)ccc21`: the Potency result in [1], in assay [2] and in assay [3] was “inactive” each time.

For `CN(C)c1ccc(C2(c3ccc(N(C)C)cc3)OC(=O)c3cc(N(C)C)ccc32)cc1`, the max response in [4] is -1.22%. For the same compound, the Potency result in assay [5], in assay [6], in assay [7], in assay [8], in assay [9] and in assay [10] was “inactive” throughout. In addition, in assay [3], the Potency result was “inactive”.

In the case of `CCOC(=O)c1nc(C(Cl)(Cl)Cl)n(-c2ccc(Cl)cc2Cl)n1`, the max response in [4] was -11.5%. In addition, the Potency entry in assay [5], in assay [6], in assay [8], in assay [9], in [10] and in assay [3] was “inactive” throughout.

For the compound `O=C1C=CC(=O)N1c1ccc(Cc2ccc(N3C(=O)C=CC3=O)cc2)cc1`, the Potency in assay [1] was 12.3 µM (active); in assay [6], 13.8 µM (active); in assay [2] it was 12.3 µM (active); in assay [7] it was 11 µM (active); in assay [8], 7.76 µM (active); in assay [10], 19.5 µM (active). Moreover, the Potency entry in assay [3] was “inactive”.

Take `Cc1[nH]cnc1C[C@H]1CCc2c(C)c3ccccc3n2C1=O`: the Potency in assay [4] was 23.9 µM (active); in assay [5] it was 47.8 µM (active); in [6], 38 µM (active); in [2] it was 42.6 µM (active); in assay [8], 33.8 µM (active); in assay [10], 47.8 µM (active). Moreover, the Potency result in assay [9] and in assay [3] was “inactive” each time.

On to `O=C(Nc1cccc([N+](=O)[O-])c1)c1cc2ccccc2cc1O`, for which the Potency result in [1], in assay [2], in assay [7], in assay [8], in assay [9] and in assay [10] was “inactive” each time. The Potency entry in assay [3] is “inactive”.

Regarding `O=S1(=O)CC(Cl)(Cl)C(Cl)(Cl)C1`, the Potency was 8.71 µM (active) in assay [1]; 11 µM (active) in assay [6]; 6.16 µM (active) in assay [2]; 9.77 µM (active) in assay [7]; 6.92 µM (active) in [8]. For the same compound, the Potency result in assay [9] and in assay [3] was “inactive” in each case.

As to `CC(C)(C)NC(=O)[C@@H]1C[C@@H]2CCCC[C@@H]2CN1C[C@@H](O)[C@H](Cc1ccccc1)NC(=O)[C@H](CC(N)=O)NC(=O)c1ccc2ccccc2n1`, the Potency in assay [7] was 55.7 µM (active); in assay [8], 49.6 µM (active). Also, the Potency entry in [9] and in [3] was “inactive” in each case.

As to `NNc1nc(-c2ccccc2)cs1`, the Potency entry in assay [5], in [6], in assay [2], in [8], in assay [9] and in assay [10] was “inactive” in each case. For the same compound, the Potency entry in assay [3] was “inactive”.

As for `Cc1cc(=O)oc2cc(N(C)C)ccc12`, the Potency result in assay [5], in [6], in [2], in assay [7], in assay [8] and in assay [9] was “inactive” each time. The Potency result in [10] and in assay [3] was “inactive” in each case.

Take `CC1=C(C(=O)OC(C)C)C(c2cccc([N+](=O)[O-])c2)C(C(=O)OC2CN(C(c3ccccc3)c3ccccc3)C2)=C(N)N1` (stereo not drawn): the Potency result in assay [5], in [9], in [10] and in assay [3] was “inactive” in each case. In addition, the Potency in assay [2] was 21.3 µM (active); in assay [7] it was 23.9 µM (active); in assay [8], 23.9 µM (active).

On to `Cc1cc(O)c(Cl)c(C)c1Cl`, for which the max response in [4] is -27.6%. The Potency result in [2], in assay [9] and in assay [3] was “inactive” each time. Moreover, the Potency in assay [8] was 49 µM (active).

`CCC1=C[C@@H]2CN(C1)Cc1c([nH]c3ccccc13)[C@@](C(=O)OC)(c1cc3c(cc1OC)N(C)[C@H]1[C@@](O)(C(=O)OC)[C@H](OC(C)=O)[C@]4(CC)C=CCN5CC[C@]31[C@@H]54)C2`: in [4], the Potency was 0.0067 µM (active). In addition, the Potency entry in assay [5], in [8], in [9], in [10] and in [3] was “inactive” throughout.

Turning to `CC(=O)S[C@@H]1CC2=CC(=O)CC[C@]2(C)[C@H]2CC[C@@]3(C)[C@@H](CC[C@@]34CCC(=O)O4)[C@H]12`, the Potency entry in assay [5], in assay [9], in assay [10] and in assay [3] was “inactive” in each case. For the same compound, the Potency in [8] was 54.9 µM (active).

With `COc1cc(-c2nc(NC(=O)c3cc4cc(C)cc(C)c4n3CC(=O)O)sc2CCC2CCCCC2)c(OC)cc1Cl`, the Potency result in assay [5], in [9] and in assay [10] was “inactive” throughout. The values for the Potency in assay [2], in [8] and in assay [3] were 40 µM (active), 44.9 µM (active) and 44.9 µM (active), respectively.

For the compound `N/C(=N\N=C\c1ccc(Cl)cc1)N/N=C/c1ccc(Cl)cc1`, the Potency in [5] is 23.9 µM (active); in assay [7], 21.3 µM (active); in [8], 23.9 µM (active); in [10], 23.9 µM (active). In addition, the Potency result in assay [3] was “inactive”.

Regarding `COc1ccc(-c2ccc3cc(C(=O)O)ccc3c2)cc1C12CC3CC(CC(C3)C1)C2`, the figures for the Potency in assay [4], in assay [7] and in assay [8] were 4.77 µM (active), 23.9 µM (active) and 19 µM (active), respectively. Further, the Potency result in assay [5], in assay [9] and in assay [10] was “inactive” in each case.

As for `CCCN(CCC)C(=O)C(CCC(=O)OCCCN1CCN(CCOC(=O)Cc2c(C)n(C(=O)c3ccc(Cl)cc3)c3ccc(OC)cc23)CC1)NC(=O)c1ccccc1` (stereo not drawn), the Potency entry in [5], in assay [9], in [10] and in assay [3] was “inactive” throughout. Besides, the Potency in assay [6], in [7] and in assay [8] was 23.9 µM (active) throughout.

In the case of `Oc1cccc(-c2c3nc(c(-c4cccc(O)c4)c4ccc([nH]4)c(-c4cccc(O)c4)c4nc(c(-c5cccc(O)c5)c5ccc2[nH]5)CC4)C=C3)c1`, the Potency result in assay [5], in assay [6], in assay [2], in assay [7], in assay [8] and in assay [9] was “inactive” throughout. In addition, the Potency entry in assay [10] and in [3] was “inactive” each time.

Turning to `Nc1ccc(N)c2ccccc12`, the Potency in [6], in assay [7] and in [8] was 54.9 µM (active) throughout. Moreover, the Potency result in [9] and in assay [3] was “inactive” each time.

As to `O=C1Cc2cc(CCN3CCN(c4nsc5ccccc45)CC3)c(Cl)cc2N1`, the Potency result in [9] and in assay [3] was “inactive” in each case.

Regarding `Cc1ccc2oc(CN(Cc3ccccc3)C(=O)Nc3c(F)cc(F)cc3F)c(-c3ccc(Cl)cc3)c2c1`, the Potency result in [6], in assay [8], in assay [9], in assay [10] and in [3] was “inactive” throughout.
